Measurements published in the supplement of paper PMC11732987, “Enantioselective OTUD7B fragment discovery through chemoproteomics screening and high-throughput optimisation” (Communications Chemistry, 2025).

Columns and labels:
Experiment in all cases: log2 ratio of Biotin-Ahx-Ub-VS probe labelling (fragment/DMSO); higher = less target engagement (more negative = stronger competition), active = hit call of the paper (q ≤ 0.05, log2 ratio ≤ -1)
Details in all cases: compound concentration: 200 uM; treatment time: 3 h
USP19 = target: T1, USP19 (UniProt O94966)
T1 sequence (whole entry): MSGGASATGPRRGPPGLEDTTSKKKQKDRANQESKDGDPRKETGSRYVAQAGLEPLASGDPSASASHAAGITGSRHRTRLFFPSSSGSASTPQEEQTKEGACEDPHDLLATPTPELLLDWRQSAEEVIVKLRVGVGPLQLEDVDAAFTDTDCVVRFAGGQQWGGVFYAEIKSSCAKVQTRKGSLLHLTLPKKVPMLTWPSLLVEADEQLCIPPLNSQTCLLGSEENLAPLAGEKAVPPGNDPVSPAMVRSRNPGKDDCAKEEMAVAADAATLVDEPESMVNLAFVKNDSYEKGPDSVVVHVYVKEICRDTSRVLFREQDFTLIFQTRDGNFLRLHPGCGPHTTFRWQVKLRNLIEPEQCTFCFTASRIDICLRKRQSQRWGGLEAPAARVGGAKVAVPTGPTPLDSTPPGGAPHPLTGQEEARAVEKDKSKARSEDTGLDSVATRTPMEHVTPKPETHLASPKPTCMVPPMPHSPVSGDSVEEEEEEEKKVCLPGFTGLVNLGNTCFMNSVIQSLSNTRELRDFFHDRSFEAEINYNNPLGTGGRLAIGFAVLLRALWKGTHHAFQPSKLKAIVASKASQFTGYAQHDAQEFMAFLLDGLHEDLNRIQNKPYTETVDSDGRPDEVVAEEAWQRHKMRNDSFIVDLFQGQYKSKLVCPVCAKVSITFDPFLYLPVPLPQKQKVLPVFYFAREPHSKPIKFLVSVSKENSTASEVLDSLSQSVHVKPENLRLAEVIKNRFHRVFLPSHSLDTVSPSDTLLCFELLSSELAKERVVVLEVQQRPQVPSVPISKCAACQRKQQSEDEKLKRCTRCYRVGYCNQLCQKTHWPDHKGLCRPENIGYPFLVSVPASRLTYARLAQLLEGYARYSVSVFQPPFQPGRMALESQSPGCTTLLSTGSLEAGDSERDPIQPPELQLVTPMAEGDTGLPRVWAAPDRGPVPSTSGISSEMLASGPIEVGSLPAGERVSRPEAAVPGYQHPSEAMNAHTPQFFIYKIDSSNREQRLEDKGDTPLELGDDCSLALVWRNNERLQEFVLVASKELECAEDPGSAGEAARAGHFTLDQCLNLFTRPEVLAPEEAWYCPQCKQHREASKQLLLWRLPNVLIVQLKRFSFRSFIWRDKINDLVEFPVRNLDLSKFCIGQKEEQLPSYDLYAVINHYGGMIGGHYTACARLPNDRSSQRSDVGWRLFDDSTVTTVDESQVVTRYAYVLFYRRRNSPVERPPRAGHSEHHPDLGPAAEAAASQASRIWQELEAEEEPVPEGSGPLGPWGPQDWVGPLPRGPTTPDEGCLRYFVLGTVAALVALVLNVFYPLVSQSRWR
Method in brief: (§1)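 Each value is an average log2 ratio of fragment to vehicle, tested by unpaired t-test. The underlying Spectronaut label-free quantities were global-median-normalised, and only proteins with ≥2 unique peptides were included. Triplicate HEK293T lysate samples (495 µg) were exposed to fragment at 200 µM or vehicle for 3 h, then to Biotin-Ahx-Ub-VS at 0.5 µM final for 1 h, before NeutrAvidin enrichment of labelled DUBs, LysC and trypsin digestion, and diaPASEF LC-MS/MS.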

USP22 = target: T2, USP22 (UniProt Q9UPT9)
T2 sequence (whole entry): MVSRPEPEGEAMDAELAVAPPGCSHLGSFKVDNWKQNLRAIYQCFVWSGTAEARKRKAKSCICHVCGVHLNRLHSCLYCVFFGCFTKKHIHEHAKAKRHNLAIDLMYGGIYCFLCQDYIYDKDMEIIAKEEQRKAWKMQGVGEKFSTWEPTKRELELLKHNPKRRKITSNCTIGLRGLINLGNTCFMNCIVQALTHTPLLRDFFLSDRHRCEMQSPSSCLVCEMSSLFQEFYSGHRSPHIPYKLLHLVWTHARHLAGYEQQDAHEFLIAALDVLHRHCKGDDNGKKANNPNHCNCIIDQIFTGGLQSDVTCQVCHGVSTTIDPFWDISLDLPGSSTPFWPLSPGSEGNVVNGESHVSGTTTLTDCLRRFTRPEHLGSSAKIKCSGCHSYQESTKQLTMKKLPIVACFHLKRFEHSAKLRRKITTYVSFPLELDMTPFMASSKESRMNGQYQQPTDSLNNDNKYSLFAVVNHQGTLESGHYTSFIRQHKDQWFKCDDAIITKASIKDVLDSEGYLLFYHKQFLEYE
Method in brief: as §1

USP24 = USP24 (UniProt Q9UPU5)
Sequence of USP24 (Q9UPU5 whole entry): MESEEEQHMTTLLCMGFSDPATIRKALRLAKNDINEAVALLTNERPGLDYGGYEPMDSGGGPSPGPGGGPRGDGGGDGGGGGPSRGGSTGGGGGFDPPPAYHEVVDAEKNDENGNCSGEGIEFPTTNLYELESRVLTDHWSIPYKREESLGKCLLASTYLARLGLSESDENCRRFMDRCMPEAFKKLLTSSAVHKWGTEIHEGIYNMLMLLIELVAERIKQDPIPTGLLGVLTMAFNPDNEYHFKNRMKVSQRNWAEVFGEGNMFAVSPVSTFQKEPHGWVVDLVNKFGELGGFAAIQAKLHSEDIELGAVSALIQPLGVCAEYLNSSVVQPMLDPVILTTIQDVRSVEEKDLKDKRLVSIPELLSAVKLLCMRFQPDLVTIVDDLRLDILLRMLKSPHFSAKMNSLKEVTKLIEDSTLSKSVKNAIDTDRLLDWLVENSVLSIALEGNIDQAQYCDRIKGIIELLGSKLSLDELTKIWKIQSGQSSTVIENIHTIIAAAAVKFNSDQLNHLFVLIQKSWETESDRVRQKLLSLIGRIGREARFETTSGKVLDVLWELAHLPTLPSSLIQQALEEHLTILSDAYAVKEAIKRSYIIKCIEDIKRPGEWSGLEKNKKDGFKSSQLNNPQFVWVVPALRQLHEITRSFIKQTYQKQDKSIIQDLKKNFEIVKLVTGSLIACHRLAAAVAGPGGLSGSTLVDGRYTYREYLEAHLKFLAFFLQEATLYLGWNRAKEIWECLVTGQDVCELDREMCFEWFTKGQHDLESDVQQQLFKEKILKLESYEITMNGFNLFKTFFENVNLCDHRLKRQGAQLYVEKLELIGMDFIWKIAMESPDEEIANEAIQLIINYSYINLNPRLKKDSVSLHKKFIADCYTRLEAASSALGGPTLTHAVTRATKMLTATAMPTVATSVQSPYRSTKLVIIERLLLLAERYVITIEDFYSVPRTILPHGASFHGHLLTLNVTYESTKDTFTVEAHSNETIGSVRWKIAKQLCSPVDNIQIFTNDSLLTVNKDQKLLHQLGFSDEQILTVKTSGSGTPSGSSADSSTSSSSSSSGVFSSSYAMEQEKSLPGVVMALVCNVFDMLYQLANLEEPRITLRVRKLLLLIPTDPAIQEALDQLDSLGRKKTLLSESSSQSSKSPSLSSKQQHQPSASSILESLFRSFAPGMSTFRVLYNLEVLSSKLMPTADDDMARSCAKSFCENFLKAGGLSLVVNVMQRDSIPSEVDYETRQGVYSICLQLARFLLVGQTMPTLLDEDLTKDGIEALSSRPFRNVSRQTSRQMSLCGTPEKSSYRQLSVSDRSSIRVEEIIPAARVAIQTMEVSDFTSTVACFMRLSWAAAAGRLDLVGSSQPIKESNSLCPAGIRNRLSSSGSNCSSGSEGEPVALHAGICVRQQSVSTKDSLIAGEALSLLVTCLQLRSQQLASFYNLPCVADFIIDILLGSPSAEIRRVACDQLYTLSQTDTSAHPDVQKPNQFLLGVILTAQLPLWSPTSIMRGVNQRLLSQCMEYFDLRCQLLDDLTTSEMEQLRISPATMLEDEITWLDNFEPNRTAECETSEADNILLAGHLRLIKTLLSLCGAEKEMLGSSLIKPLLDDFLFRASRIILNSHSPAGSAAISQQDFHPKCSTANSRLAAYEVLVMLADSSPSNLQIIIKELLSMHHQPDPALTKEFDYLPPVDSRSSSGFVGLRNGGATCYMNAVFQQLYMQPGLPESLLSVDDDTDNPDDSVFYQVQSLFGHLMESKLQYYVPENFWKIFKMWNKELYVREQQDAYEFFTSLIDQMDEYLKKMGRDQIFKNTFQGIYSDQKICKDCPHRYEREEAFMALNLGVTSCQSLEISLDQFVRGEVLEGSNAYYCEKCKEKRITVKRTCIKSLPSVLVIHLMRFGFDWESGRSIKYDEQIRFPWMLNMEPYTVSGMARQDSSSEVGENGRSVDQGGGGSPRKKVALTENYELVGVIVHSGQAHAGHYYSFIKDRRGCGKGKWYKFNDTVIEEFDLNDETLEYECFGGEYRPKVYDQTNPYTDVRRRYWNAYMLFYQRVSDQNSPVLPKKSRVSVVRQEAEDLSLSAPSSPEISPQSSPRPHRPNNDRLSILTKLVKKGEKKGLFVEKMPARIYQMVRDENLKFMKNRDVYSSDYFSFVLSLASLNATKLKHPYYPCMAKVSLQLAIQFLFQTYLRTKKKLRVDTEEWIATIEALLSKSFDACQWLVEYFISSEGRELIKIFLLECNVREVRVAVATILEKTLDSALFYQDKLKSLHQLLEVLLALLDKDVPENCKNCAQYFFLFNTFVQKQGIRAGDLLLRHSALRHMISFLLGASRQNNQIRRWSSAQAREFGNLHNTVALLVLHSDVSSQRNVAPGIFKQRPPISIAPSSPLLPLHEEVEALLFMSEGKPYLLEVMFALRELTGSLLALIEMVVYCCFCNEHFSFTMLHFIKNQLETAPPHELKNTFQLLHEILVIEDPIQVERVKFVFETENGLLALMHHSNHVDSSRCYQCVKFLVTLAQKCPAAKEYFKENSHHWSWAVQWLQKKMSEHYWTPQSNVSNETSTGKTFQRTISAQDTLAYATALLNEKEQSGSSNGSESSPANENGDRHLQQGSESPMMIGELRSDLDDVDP
Method in brief: as §1

USP25 = target: T3, USP25 (UniProt Q9UHP3)
T3 sequence (whole entry): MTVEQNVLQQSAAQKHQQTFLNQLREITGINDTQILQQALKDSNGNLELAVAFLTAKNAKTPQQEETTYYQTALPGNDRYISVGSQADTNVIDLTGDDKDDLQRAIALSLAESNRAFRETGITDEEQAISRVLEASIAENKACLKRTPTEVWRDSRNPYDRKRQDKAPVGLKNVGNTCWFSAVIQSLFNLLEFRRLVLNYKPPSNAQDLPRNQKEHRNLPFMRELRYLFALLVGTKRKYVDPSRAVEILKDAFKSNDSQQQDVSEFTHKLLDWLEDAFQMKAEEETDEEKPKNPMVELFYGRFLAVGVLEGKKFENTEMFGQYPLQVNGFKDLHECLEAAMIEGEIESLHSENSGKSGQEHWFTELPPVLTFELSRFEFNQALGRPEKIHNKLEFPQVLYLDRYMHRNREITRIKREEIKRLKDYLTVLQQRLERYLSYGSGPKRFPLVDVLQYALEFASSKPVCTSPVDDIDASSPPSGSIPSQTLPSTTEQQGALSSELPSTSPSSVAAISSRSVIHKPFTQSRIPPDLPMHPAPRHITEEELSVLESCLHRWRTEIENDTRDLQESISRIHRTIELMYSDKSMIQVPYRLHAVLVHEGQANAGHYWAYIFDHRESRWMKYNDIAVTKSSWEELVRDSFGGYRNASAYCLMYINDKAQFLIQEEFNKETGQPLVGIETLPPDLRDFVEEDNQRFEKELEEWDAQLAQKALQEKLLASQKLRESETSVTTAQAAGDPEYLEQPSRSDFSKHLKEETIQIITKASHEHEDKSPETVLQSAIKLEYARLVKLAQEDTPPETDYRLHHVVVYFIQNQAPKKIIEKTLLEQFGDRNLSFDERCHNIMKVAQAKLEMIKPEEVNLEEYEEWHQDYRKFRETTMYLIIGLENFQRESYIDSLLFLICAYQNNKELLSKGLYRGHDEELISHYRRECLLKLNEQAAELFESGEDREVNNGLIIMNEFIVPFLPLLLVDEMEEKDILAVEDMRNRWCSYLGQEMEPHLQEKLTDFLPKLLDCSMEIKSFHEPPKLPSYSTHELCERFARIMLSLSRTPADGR
Method in brief: as §1

USP28 = target: T4, USP28 (UniProt Q96RU2)
T4 sequence (whole entry): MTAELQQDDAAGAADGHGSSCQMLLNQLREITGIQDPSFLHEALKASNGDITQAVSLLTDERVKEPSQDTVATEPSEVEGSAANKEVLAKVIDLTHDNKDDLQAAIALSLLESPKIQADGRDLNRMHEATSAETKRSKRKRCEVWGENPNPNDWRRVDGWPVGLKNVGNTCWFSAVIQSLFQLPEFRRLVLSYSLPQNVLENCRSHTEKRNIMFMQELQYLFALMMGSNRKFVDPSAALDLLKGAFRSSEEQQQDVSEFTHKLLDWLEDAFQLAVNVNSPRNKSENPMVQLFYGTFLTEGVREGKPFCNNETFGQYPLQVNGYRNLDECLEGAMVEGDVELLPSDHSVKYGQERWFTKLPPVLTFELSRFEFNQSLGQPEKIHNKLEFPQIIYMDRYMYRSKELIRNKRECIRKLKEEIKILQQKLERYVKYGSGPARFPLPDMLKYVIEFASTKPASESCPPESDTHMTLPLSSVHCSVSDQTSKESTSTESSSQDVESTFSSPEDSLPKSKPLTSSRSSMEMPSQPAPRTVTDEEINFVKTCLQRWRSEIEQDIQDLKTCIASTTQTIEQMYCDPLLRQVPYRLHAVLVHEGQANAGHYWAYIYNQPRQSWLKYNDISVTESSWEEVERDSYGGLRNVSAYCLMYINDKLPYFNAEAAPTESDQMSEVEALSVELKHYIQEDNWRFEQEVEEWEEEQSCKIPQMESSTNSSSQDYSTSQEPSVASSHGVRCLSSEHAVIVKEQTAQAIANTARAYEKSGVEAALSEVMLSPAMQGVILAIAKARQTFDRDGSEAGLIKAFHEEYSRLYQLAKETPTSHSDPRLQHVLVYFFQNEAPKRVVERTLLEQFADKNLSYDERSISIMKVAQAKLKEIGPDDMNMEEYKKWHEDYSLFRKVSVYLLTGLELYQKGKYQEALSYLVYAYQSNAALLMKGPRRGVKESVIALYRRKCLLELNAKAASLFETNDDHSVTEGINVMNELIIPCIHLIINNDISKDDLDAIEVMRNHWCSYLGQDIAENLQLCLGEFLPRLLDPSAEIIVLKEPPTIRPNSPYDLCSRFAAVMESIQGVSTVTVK
Method in brief: as §1

Measured: log2 ratio of Biotin-Ahx-Ub-VS probe labelling

O=C(CCl)NC1CCN(C(=O)C2CCCCC2)CC1
inactive: USP19 0.0532 | USP22 0.324 | USP24 -0.169 | USP25 -0.158 | USP28 -0.257
